# According to PubChem BioAssay:
# Values joined by “and” are separate entries in the source; they are usually repeats but may differ in a detail not shown here. Equal values may be shown once. Some compounds were tested as several samples or in several runs, with calls that do not always agree. Active and inactive are the calls of the source.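 Rule for the calls, unless noted: active = compounds that lower viability of the colon cancer cells in the luminescence readout, with no numeric limit stated; inactive = the rest.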
# How the values were obtained:
# [1] = Wnt pathway potentiators raising nuclear beta-catenin – imaging, WNT3A-conditioned medium, mouse C2C12, NPC library, primary screen (AID 1117326; in the data active = nuclear beta-catenin stimulation mostly above about 4.2%, no sharp cut-off; inactive = mostly below about 10%); settings: stronger effect = higher value
# [2] = stimulators of insulin release from INS-1E, primary screen, cell-based, 5 mM glucose, NPC library (AID 1117329;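 active = compound raises insulin release from rat beta cells at 5 mM glucose, no numeric limit stated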); settings: rat INS-1E insulin secretion, at 10 µM, stronger effect = higher value
# [3] = growth inhibition of GSK3B-pretreated HCT116 cells – cell-based, CellTiter-Glo, 0.2 to 20 µM (AID 1117336;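 active = compounds lowering colon cancer cell viability after pretreatment blocking the GSK3B kinase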); settings: HCT116 viability after GSK3B inhibitor, at 20 µM, stronger effect = higher value
# [4] = inhibition of endothelial tube formation, primary screen, imaging, VEGF stimulated, CD31 staining, tube area, NPC library (AID 1117340;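 active = compound that reduces growth-factor-driven endothelial tube area in a mixed cell culture, no cutoff stated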); settings: VEGF-stimulated ADSC/ECFC co-culture, at 10 µM, stronger effect = higher value
# [5] = GLP1 release stimulators, primary, NCI-H716, NPC library (AID 1117341;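 active = compound raises GLP1 secretion from the human gut endocrine cells, with no numeric limit stated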); settings: NCI-H716 cells, at 10 µM, stronger effect = higher value
# [6] = HCT116 colon cancer cell growth inhibition, primary screen, CellTiter-Glo luminescence, NPC library (AID 1117342;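 active = compounds that lower survival of HCT116 colon cancer cells in the luminescence readout, no numeric limit stated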); settings: at 20 µM (top of the series)
# [7] = reduced SW480 viability measured with CellTiter-Glo, NPC library, primary (AID 1117343); settings: CellTiter-Glo luminescence; at 20 µM (top of the series)
# [8] = NPC library primary testing for decreased DLD-1 cell viability via CellTiter-Glo (AID 1117346;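 active = compounds that lower survival of DLD-1 colon cancer cells in the luminescence readout, no cutoff given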); settings: DLD-1 viability, CellTiter-Glo luminescence; at 20 µM (top of the series)
# [9] = target: 6-phosphogluconate dehydrogenase, decarboxylating (Homo sapiens) (UniProt P52209); test: inhibition of human phosphogluconate dehydrogenase – biochemical, recombinant enzyme, NADPH absorbance, primary screen (AID 1159550;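 active = at least 20% inhibition of 6-phosphogluconate dehydrogenase activity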); settings: recombinant 6PGD, NADPH absorbance 341 nm; at 10 µM; stronger effect = higher value
# [10] = modulation of C. elegans fzo-1 (AID 1259413; call rule not given here;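 note: fzo-1 mutant C. elegans worms in liquid wells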); settings: C. elegans fzo-1 modulator screen, mean read-out; stronger effect = higher value
# [11] = EMT-state selective cytotoxicity in co-culture – imaging, PC-3E GFP, TEM4-18 mCherry, primary screen (AID 1345086;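 active = compounds killing one labelled cell type while sparing the other, by normalised counts and ratio limits, not self-fluorescent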;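 for all read-outs here: cells exposed to compound for 72 h before imaging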;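 for red/green cell ratio (normalised): normalised mesenchymal count divided by normalised epithelial count so high means epithelial killing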); settings: PC-3E GFP / TEM4-18 mCherry co-culture, imaging cell counts, at 1 µM; for red/green cell ratio (normalised): actives lie on both sides, counts scaled to control wells, 1 = unselective
# [12] = MELAS cybrid and Rieske KO viability enhancers – cell-based, MELAS cybrids, Rieske KO mouse fibroblasts, CellTiter-Glo, primary screen (AID 1508586;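 active = mean z-score across replicates of 1.96 or higher in either the MELAS or the Rieske mutant cell line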;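 note: z relative to plate mean and SD of compound and empty wells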); settings: low glucose
# [13] = target: NAD(+) hydrolase SARM1 (Homo sapiens) (UniProt Q6SZW1); test: blocking NAD cleavage by SARM1 SAM-TIR – cell lysate, NAD-Glo luminescence (AID 1508614;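 active = compound whose remaining NAD level is above about 45 nM, limit read from the data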;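 note: higher remaining NAD means stronger inhibition of SARM1 NADase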); settings: SAM-TIR HEK293T lysate NADase, at 1 µM, stronger effect = higher value
# [14] = target: Mitogen-activated protein kinase 7 (Homo sapiens) (UniProt Q13164); test: Gal4-ERK5 driven luciferase induction – cell-based, HTS, primary screen (AID 1508626;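 active = luciferase signal above three times the same-plate solvent-only control wells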;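 note: luciferase driven by Gal4-ERK5 fusion binding five Gal4 sites before minimal TATA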); settings: HeLa Gal4-ERK5 transactivation, 18 h, at 5 µM, stronger effect = higher value
# [15] = system: F380Y; test: BK channel mutant inhibitors and activators – cell-based, U2OS BacMam, thallium flux, beta subunits, selectivity assay, profiling panel (AID 1259406;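 active = thallium flux through the channel raised or lowered by more than 3 SD from vehicle-only wells, actives on both sides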;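 note: initial slope of Thallos dye fluorescence rise after thallium is added; log ratio against the mean of 0.3% DMSO vehicle wells on the same plate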); settings: U2OS BacMam BK variants, at 30 µM
# [16] = system: F380Y/beta1; test: as above; settings: U2OS BacMam BK variants, at 30 µM
# [17] = system: F380Y/beta2Delta; test: as above; settings: U2OS BacMam BK variants, at 30 µM
# [18] = system: F380Y/beta4; test: as above; settings: U2OS BacMam BK variants, at 30 µM
# [19] = measured here: epithelial PC-3E GFP cell survival
# [20] = measured here: mesenchymal TEM4-18 mCherry cell survival
# [21] = MELAS cybrid survival, CellTiter-Glo 48 h, stronger effect = higher value
# [22] = Rieske KO mouse fibroblast survival, CellTiter-Glo 72 h
# Chain of 6-phosphogluconate dehydrogenase, decarboxylating (Homo sapiens) (P52209 whole entry, looked up): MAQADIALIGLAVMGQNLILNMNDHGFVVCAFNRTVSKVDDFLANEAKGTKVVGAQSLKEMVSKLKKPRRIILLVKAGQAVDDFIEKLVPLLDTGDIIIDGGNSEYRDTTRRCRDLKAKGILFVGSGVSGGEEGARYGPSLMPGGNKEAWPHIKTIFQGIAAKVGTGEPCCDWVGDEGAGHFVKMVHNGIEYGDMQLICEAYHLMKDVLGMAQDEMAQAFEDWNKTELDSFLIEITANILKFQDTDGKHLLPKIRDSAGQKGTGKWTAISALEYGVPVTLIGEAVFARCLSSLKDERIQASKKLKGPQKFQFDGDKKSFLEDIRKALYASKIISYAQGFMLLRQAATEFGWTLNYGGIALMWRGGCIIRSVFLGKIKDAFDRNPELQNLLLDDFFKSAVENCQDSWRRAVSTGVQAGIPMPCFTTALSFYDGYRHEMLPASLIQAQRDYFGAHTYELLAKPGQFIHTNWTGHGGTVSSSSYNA
# Chain of NAD(+) hydrolase SARM1 (Homo sapiens) (Q6SZW1 whole entry, looked up, the tested form may be a part): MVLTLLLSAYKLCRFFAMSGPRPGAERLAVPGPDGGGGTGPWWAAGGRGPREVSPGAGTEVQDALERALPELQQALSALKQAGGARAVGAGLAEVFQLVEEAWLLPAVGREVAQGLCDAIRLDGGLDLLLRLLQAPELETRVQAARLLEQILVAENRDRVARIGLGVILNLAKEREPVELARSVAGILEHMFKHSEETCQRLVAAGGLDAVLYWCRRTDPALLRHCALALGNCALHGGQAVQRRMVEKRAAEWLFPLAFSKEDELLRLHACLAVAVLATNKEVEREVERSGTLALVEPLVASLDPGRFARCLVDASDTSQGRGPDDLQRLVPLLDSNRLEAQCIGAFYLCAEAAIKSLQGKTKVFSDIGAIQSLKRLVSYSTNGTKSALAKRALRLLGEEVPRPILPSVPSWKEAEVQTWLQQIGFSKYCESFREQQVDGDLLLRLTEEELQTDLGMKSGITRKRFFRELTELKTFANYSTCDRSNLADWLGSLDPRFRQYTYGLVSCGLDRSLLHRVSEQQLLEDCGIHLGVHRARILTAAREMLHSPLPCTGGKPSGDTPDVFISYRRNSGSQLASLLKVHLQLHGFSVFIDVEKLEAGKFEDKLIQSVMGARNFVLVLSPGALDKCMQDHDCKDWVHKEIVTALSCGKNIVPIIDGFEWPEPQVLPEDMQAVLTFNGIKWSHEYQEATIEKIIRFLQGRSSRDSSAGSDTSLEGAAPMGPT
# Chain of Mitogen-activated protein kinase 7 (Homo sapiens) (Q13164 whole entry, looked up, the tested form may be a part): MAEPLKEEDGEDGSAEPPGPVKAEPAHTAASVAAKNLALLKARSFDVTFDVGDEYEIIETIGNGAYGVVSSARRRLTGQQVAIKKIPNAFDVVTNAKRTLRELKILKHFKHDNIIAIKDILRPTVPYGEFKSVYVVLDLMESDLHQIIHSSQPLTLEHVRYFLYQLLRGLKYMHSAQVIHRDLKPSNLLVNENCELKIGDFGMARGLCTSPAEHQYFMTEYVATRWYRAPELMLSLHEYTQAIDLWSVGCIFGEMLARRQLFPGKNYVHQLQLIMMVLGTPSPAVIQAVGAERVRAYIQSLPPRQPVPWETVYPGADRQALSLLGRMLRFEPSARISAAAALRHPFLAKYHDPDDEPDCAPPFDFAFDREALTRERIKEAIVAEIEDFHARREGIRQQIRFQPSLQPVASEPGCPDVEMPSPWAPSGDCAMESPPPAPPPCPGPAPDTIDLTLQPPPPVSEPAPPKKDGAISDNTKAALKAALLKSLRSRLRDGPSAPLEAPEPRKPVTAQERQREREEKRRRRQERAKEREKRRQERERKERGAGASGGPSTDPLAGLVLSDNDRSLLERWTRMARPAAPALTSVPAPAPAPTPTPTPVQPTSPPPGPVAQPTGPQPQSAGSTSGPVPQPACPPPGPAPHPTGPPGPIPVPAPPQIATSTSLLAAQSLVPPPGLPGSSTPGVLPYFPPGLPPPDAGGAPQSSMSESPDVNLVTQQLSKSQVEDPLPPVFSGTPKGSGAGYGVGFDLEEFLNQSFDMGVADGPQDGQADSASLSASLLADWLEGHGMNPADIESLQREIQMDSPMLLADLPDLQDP
structure (smiles),measurement,setting,value
CC(C)=CCCC(C)=CCCC(C)=CCCC(C)=CCC1=C(C)C(=O)c2ccccc2C1=O,nuclear beta-catenin stimulation,[1]; at 10 µM,-0.4% (inactive)
same,nuclear beta-catenin stimulation,"[1]; stimulation, at 2 µM",0%
same,insulin secretion stimulation,[2],0.5% (inactive)
same,viability decrease,[3],27.6% (inactive)
same,tube area decrease,[4],3.6% (inactive)
same,GLP1 secretion stimulation,[5],-0.8% (inactive)
same,inhibition of viability,[6],37.8% (inactive)
same,viability decrease (inhibition),[7],12.3% (inactive)
same,viability decrease (inhibition),[8],11.1% (inactive)
C[C@@]12CCC[C@H]1[C@@H]1CC[C@H]3C[C@@H](O)CC[C@]3(C)[C@H]1CC2,nuclear beta-catenin stimulation,[1]; at 10 µM,3% (inactive)
same,nuclear beta-catenin stimulation,"[1]; stimulation, at 2 µM",-0.1%
same,insulin secretion stimulation,[2],-1% (inactive)
same,viability decrease,[3],65.4% (active)
same,tube area decrease,[4],-28.4% (inactive)
same,GLP1 secretion stimulation,[5],4% (inactive)
same,inhibition of viability,[6],-11.6% (inactive)
same,viability decrease (inhibition),[7],121% (active)
same,viability decrease (inhibition),[8],103% (active)
Cc1cn([C@H]2C[C@H](F)[C@@H](CO)O2)c(=O)[nH]c1=O,nuclear beta-catenin stimulation,[1]; at 10 µM,9.9% (inactive)
same,nuclear beta-catenin stimulation,"[1]; stimulation, at 2 µM",3.4%
same,insulin secretion stimulation,[2],0.2% (inactive)
same,viability decrease,[3],-4.5% (inactive)
same,tube area decrease,[4],20.7% (inactive)
same,GLP1 secretion stimulation,[5],-4.5% (inactive)
same,inhibition of viability,[6],1.4% (inactive)
same,viability decrease (inhibition),[7],-3.5% (inactive)
same,viability decrease (inhibition),[8],-8.7% (inactive)
N/C(=N\N=C\c1ccc(Cl)cc1)N/N=C/c1ccc(Cl)cc1,nuclear beta-catenin stimulation,[1]; at 10 µM,0.5% (inactive)
same,nuclear beta-catenin stimulation,"[1]; stimulation, at 2 µM",0.1%
same,insulin secretion stimulation,[2],-0.1% (inactive)
same,viability decrease,[3],99.6% (active)
same,tube area decrease,[4],108% (active)
same,GLP1 secretion stimulation,[5],-3.3% (inactive)
same,inhibition of viability,[6],99.3% (active)
same,viability decrease (inhibition),[7],103% (active)
same,viability decrease (inhibition),[8],102% (active)
CC(C)=CCNc1ncnc2c1ncn2[C@@H]1O[C@H](CO)[C@@H](O)[C@H]1O,nuclear beta-catenin stimulation,[1]; at 10 µM,4.6% (inactive)
same,nuclear beta-catenin stimulation,"[1]; stimulation, at 2 µM",1.9%
same,insulin secretion stimulation,[2],1.8% (inactive)
same,viability decrease,[3],109% (active)
same,tube area decrease,[4],106% (active)
same,GLP1 secretion stimulation,[5],0.8% (inactive)
same,inhibition of viability,[6],111% (active)
same,viability decrease (inhibition),[7],110% (active)
same,viability decrease (inhibition),[8],101% (active)
NS(=O)(=O)c1ccc(NC(=O)CCC(=O)O)cc1,nuclear beta-catenin stimulation,[1]; at 10 µM,-0.1% (inactive)
same,nuclear beta-catenin stimulation,"[1]; stimulation, at 2 µM",-0.3%
same,insulin secretion stimulation,[2],-2.4% (inactive)
same,viability decrease,[3],-9.65% (inactive)
same,tube area decrease,[4],-1.3% (inactive)
same,GLP1 secretion stimulation,[5],0.1% (inactive)
same,inhibition of viability,[6],-10.5% (inactive)
same,viability decrease (inhibition),[7],-26.6% (inactive)
same,viability decrease (inhibition),[8],-13.6% (inactive)
CC1=C(CC(=O)O)c2cc(F)ccc2/C1=C\c1ccc(S(C)=O)cc1 (centres undefined),nuclear beta-catenin stimulation,[1]; at 10 µM,-1.5% (inactive)
same,nuclear beta-catenin stimulation,"[1]; stimulation, at 2 µM",0.2%
same,insulin secretion stimulation,[2],0.2% (inactive)
same,viability decrease,[3],-51.5% (inactive)
same,tube area decrease,[4],15.7% (inactive)
same,GLP1 secretion stimulation,[5],-1.1% (inactive)
same,inhibition of viability,[6],-9.1% (inactive)
same,viability decrease (inhibition),[7],15% (inactive)
same,viability decrease (inhibition),[8],-23.3% (inactive)
same,inhibition,[9],2.79% (inactive)
same,mean signal,[10],230 (inactive)
same,red/green cell ratio (normalised),[11],1.2 (inactive)
same,normalised cell number,[11]; [19],0.35
same,normalised cell number,[11]; [20],0.43
same,z-score,[12]; [21],-0.637 (inactive)
same,z-score,[12]; [22],0.215
same,remaining NAD,[13],10 nM (inactive)
same,luciferase signal,[14],56 AU (inactive)
same,log fold change Tl+ flux,[15],0.0356 (inactive)
same,log fold change Tl+ flux,[16],0.0787 (inactive)
same,log fold change Tl+ flux,[17],0.0561 (inactive)
same,log fold change Tl+ flux,[18],0.0346 (inactive)
NC12CC3CC(CC(C3)C1)C2,nuclear beta-catenin stimulation,[1]; at 10 µM,2.1% (inactive)
same,nuclear beta-catenin stimulation,"[1]; stimulation, at 2 µM",1.9%
same,insulin secretion stimulation,[2],2.4% (inactive)
same,viability decrease,[3],7.6% (inactive)
same,tube area decrease,[4],3.9% (inactive)
same,GLP1 secretion stimulation,[5],6.5% (inactive)
same,inhibition of viability,[6],30.7% (inactive)
same,viability decrease (inhibition),[7],56.6% (active)
same,viability decrease (inhibition),[8],14.6% (inactive)
same,inhibition,[9],-14.3% (inactive)
same,mean signal,[10],230 (inactive)
same,red/green cell ratio (normalised),[11],1.38 (inactive)
same,normalised cell number,[11]; [19],0.95
same,normalised cell number,[11]; [20],1.32
same,z-score,[12]; [21],-0.372 (inactive) and -0.42 (inactive) and -0.564 (inactive)
same,z-score,[12]; [22],-0.543 and 0.116 and -0.0986
same,remaining NAD,[13],10 nM (inactive)
same,luciferase signal,[14],44 AU (inactive)
same,log fold change Tl+ flux,[15],-0.0507 (inactive)
same,log fold change Tl+ flux,[16],0.00169 (inactive)
same,log fold change Tl+ flux,[17],0.0403 (inactive)
same,log fold change Tl+ flux,[18],0.0492 (inactive)
CCCC(=O)OC[C@@H](OC(=O)CCC)[C@@H](OC(=O)CCC)[C@H](Cn1c2nc(=O)[nH]c(=O)c-2nc2cc(C)c(C)cc21)OC(=O)CCC,nuclear beta-catenin stimulation,[1]; at 10 µM,-0.4% (inactive)
same,nuclear beta-catenin stimulation,"[1]; stimulation, at 2 µM",2.2%
same,insulin secretion stimulation,[2],1.9% (inactive)
same,viability decrease,[3],39.1% (inactive)
same,tube area decrease,[4],14.1% (inactive)
same,GLP1 secretion stimulation,[5],2.6% (inactive)
same,inhibition of viability,[6],11.7% (inactive)
same,viability decrease (inhibition),[7],25.5% (inactive)
same,viability decrease (inhibition),[8],24.5% (inactive)
CC(C)NC(=O)c1ccc(C=O)cc1,nuclear beta-catenin stimulation,[1]; at 10 µM,0% (inactive)
same,nuclear beta-catenin stimulation,"[1]; stimulation, at 2 µM",-0.8%
same,insulin secretion stimulation,[2],-0.75% (inactive)
same,viability decrease,[3],18.8% (inactive)
same,tube area decrease,[4],-7.2% (inactive)
same,GLP1 secretion stimulation,[5],2.1% (inactive)
same,inhibition of viability,[6],-5.1% (inactive)
same,viability decrease (inhibition),[7],-15.1% (inactive)
same,viability decrease (inhibition),[8],-5.8% (inactive)
N=C(N)c1ccc(OCCCCCOc2ccc(C(=N)N)cc2)cc1,nuclear beta-catenin stimulation,[1]; at 10 µM,-0.7% (inactive)
same,nuclear beta-catenin stimulation,"[1]; stimulation, at 2 µM",1.1%
same,insulin secretion stimulation,[2],2.3% (inactive)
same,viability decrease,[3],0.4% (inactive)
same,tube area decrease,[4],43.4% (active)
same,GLP1 secretion stimulation,[5],-3.5% (inactive)
same,inhibition of viability,[6],12.5% (inactive)
same,viability decrease (inhibition),[7],60.9% (active)
same,viability decrease (inhibition),[8],55.1% (active)
same,inhibition,[9],12.1% (inactive)
same,red/green cell ratio (normalised),[11],0.75 (inactive)
same,normalised cell number,[11]; [19],1.05
same,normalised cell number,[11]; [20],0.79
same,z-score,[12]; [21],6.07 (active) and -3.61 (inactive) and 2.69 (active)
same,z-score,[12]; [22],6.42 and -2.57 and -1.21
same,remaining NAD,[13],10 nM (inactive)
CCOC(=O)[C@H](CCc1ccccc1)N[C@H]1CCc2ccccc2N(CC(=O)O)C1=O,nuclear beta-catenin stimulation,[1]; at 10 µM,27.7% (inactive)
same,nuclear beta-catenin stimulation,"[1]; stimulation, at 2 µM",2.2%
same,insulin secretion stimulation,[2],1.1% (inactive)
same,viability decrease,[3],-40.3% (inactive)
same,tube area decrease,[4],33.7% (inactive)
same,GLP1 secretion stimulation,[5],16.1% (inactive)
same,inhibition of viability,[6],51.1% (active)
same,viability decrease (inhibition),[7],102% (active)
same,viability decrease (inhibition),[8],44.2% (inactive)
same,inhibition,[9],-6.81% (inactive)
same,mean signal,[10],261 (inactive)
same,red/green cell ratio (normalised),[11],0.73 (inactive)
same,normalised cell number,[11]; [19],1.36
same,normalised cell number,[11]; [20],0.98
same,z-score,[12]; [21],0.369 (inactive)
same,z-score,[12]; [22],0.328
same,remaining NAD,[13],10 nM (inactive)
same,luciferase signal,[14],92 AU (inactive)
same,log fold change Tl+ flux,[15],-0.0356 (inactive)
same,log fold change Tl+ flux,[16],0.0148 (inactive)
same,log fold change Tl+ flux,[17],-0.052 (inactive)
same,log fold change Tl+ flux,[18],0.0138 (inactive)
